# Compounds with a hit are over-represented: about 1.1% of the library has one in this group of screens.
# AmpC no deterg – AmpC beta-lactamase inhibition without detergent | AID 485341 | 330,000 tested, 0.52% active | AmpC nitrocefin hydrolysis, absorbance 480 nm, 0.0001% Triton | Potency, µM (top dose mostly 57.1 µM), without a hit: at the top dose activity change, negative = inhibition, most hits filed as inhibitors | P00811;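 note: plate controls were no compound for no effect and no enzyme for full effect; nearly all actives have a fitted effect of over 20% in size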
# Target sequence (P00811 whole entry, looked up): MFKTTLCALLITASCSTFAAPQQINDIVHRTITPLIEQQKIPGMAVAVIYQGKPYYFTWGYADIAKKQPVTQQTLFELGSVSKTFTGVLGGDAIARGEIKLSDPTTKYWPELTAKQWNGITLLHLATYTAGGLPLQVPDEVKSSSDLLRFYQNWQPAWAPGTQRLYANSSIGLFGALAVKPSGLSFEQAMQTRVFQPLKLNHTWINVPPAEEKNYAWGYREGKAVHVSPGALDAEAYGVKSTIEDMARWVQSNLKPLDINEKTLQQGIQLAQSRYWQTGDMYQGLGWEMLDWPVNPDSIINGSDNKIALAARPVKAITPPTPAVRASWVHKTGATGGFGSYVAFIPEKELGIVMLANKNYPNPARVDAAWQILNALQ
#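 20 mM phosphate pH 7.0 + 0.01% (detergent screen) or 0.0001% Triton X-100; 5.3 nM AmpC reagent; cpd preinc 15 min RT; nitrocefin (800 uM stock) to start; A480 q20 s × 4 min; Activity was normalised to no-enzyme and no-compound control wells.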
# AmpC detergent – AmpC beta-lactamase inhibition with detergent present; P00811; AmpC hydrolysis of nitrocefin, absorbance 480 nm, 0.01% Triton; Potency, µM (titrated, usually from 114 µM), inactives show at the top dose activity change, negative = inhibition, hits mostly inhibitors; 370,000 tested, 0.041% active;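 note: 0% = no-compound wells and -100% = no-enzyme wells; nearly all actives have a fitted effect of over 25% in size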
#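 20 mM phosphate pH 7.0 + 0.01% (detergent screen) or 0.0001% Triton X-100; 5.3 nM AmpC reagent; cpd preinc 15 min RT; nitrocefin (800 uM stock) to start; A480 q20 s × 4 min; Activity was normalised to no-enzyme and no-compound control wells.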
# VACV mCherry inh – vaccinia inhibition (mCherry reporter); Potency, µM (series often up to 36.5 µM), for the others: at the highest dose activity change, negative = inhibition, usual class: inhibitors; 310,000 tested, 0.63% active; Vaccinia virus mCherry reporter infection, fluorescence; calls by dose curve; tested in A549 cells; note: nearly all actives have a fitted effect of over 35% in size
# Vaccinia Venus – vaccinia inhibition (Venus reporter) | AID 720580 | Potency, µM (titrated, usually from 36.5 µM), for inactives: top-dose activity change, negative = inhibition, usual class: inhibitors | Vaccinia virus Venus reporter expression, fluorescence | 330,000 tested, 0.46% active; calls by dose curve; tested in A549 cells; note: nearly all actives have a fitted effect of over 30% in size
# Active calls of the source: *; i = inactive; ? = inconclusive; nt = no result shown; + = active, no number; [ ] = dose if it differs, or a comment. Unless noted, calls come from the whole dose curve; as a rule, active = well fitted curve in the direction sought with a large enough effect; inconclusive = small, poorly fitted or top-dose-only effect, or another doubt; inactive = no such curve, though single readings can be large; an effect the other way counts as inactive or inconclusive. Unless noted, % is set by controls: 0 for no effect and ±100 for the full control effect; potency is the fitted concentration of half-maximal effect.
SMILES,AmpC no deterg,AmpC detergent,VACV mCherry inh,Vaccinia Venus
Cc1ccc(CNc2nc(CN3CCNC(=O)C3)nc3ccccc23)o1,nt,nt,-16%,-13%
O=C(N/N=C/c1ccc[nH]1)c1ccc(COc2cccc3cccnc23)cc1,-21%[2.29 µM],6%,1.6µM*,?
CCN(CC)CCCN=C1N[C@@H](c2cccc(F)c2)C(C(=O)OC)=C(C)N1Cc1ccccc1,40%,nt,?,28µM*
Cc1ccccc1CS(=O)(=O)c1nnc([C@H](CC(C)C)NC(=O)OC(C)(C)C)o1,?,14µM*,nt,nt
CC(C)CC(=O)NCCNC(=O)c1cc(OCC(F)(F)F)ccc1OCC(F)(F)F,1%,2%,nt,-7%
COc1cccc(C2(CC(=O)N3CCN(c4ccccn4)CC3)CC(=O)N(C3CCCC3)C2=O)c1 (stereo unspecified),nt,nt,-1%,-17%
COc1ccc2c3c1OC1C(O)C=CC4C(C2)[N+](C)(C)CCC341 (stereo unspecified),?,40µM*,nt,nt
Cc1c(-c2ccccc2)n[nH]c1C(=O)NN,-26%,-19%,-10%,-6%
N#Cc1ccc(-c2csc(NNC(=O)c3ccc(Br)cc3)n2)cc1,?,?,nt,14µM*
CCc1ccc(/C=N/NC(=O)c2c[nH]c3ccccc23)s1,22µM*,-1%,?,?
Cc1cc(-c2ccnc(-n3ncc(C(=O)NCC4COCCO4)c3C3CC3)n2)c(C)s1 (stereo unspecified),nt,nt,-9%,-21%
O=C(/C=C/c1ccc([N+](=O)[O-])cc1)c1ccco1,-13%,-10%,nt,nt
Cc1cc2nc(N3CCC(NC(C)c4nc(-c5ccccn5)no4)CC3)nc(C)c2cc1C (stereo unspecified),nt,nt,-17%,-13%
CCCCC(CC)C(=O)Nc1ncc([N+](=O)[O-])s1 (stereo unspecified),11%,-1%,10µM*,?
O=C(CSc1nc2ccccc2o1)NC1CCCC1,-17%,?,-7%,0%
Cn1c(=O)[nH]c(=O)c2c1nc(Sc1nc3ccccc3s1)n2Cc1ccccc1,-9%,1%,nt,4µM*
CSc1nnc(SCC(=O)Nc2ccc3[nH]c(=O)[nH]c3c2)s1,-8%,-2%,nt,nt
O=C(Nc1nc(-c2ccco2)c(-c2ccco2)s1)C1CCC1,32µM*,?,-4%,-16%
FC(F)Sc1ccc(NC(=S)NC2CCCC2)cc1,-30%,10%,-16%,-10%
NC(=S)N/N=C/c1cccc(O)c1O,-9%,2%,8.9µM*,-18%
CC1CCc2c(sc3nc(C4CC4)nc(N4CCN(C(=O)c5ccco5)CC4)c23)C1 (stereo unspecified),nt,nt,14µM*,?
Oc1cc(-c2nc3ccccc3s2)cc2c1OCCN(Cc1cn[nH]c1-c1ccc(Cl)cc1)C2,nt,nt,-22%,-10%
COc1ccc(C2=NN(C(=O)c3cccs3)C(c3ccccc3OC)C2)cc1OC (stereo unspecified),-8%,2%,?,-8%
O=C(O)c1cc(Nc2cc(Cl)c3nonc3c2[N+](=O)[O-])ccc1O,-21%,-9%,nt,nt
CCCCN(CCC#N)c1ccc(/C=C/c2ccnc3ccccc23)cc1,nt,nt,?,-7%
SMILES,AmpC no deterg,AmpC detergent,VACV mCherry inh,Vaccinia Venus
O=C(N/N=C/c1cc(Br)ccc1O)c1ccncc1,-12%,0%,?,-24%
COc1ccc([C@@]23Oc4cc(OC)cc(OC)c4[C@]2(O)[C@H](O)[C@H](C(=O)N(C)C)[C@H]3c2ccccc2)cc1,nt,nt,+,0.0001µM*
O=C(/C=C/c1ccc([N+](=O)[O-])cc1)/C=C/c1ccco1,20µM*,-11%,nt,nt
COc1ccc(OC)c(/C=C/c2c3ccccc3cc[n+]2C)c1,nt,nt,-20%,-24%
Cn1c(=O)c(/C=C/c2ccccc2)nc2ccccc21,-13%,-2%,i,-16%
O=c1[nH]c2cc([N+](=O)[O-])ccc2c2ccccc12,nt,nt,-13%,-2%
CCCc1cc2c(=O)c(-c3ccc4c(c3)OCCO4)coc2cc1OS(C)(=O)=O,-20%,-2%,10µM*,?
Cc1ccc(NS(=O)(=O)c2ccc(C(=O)N3CCCC(C(F)(F)F)C3)cc2)cc1 (stereo unspecified),35µM*,?,i,-12%
O=S(=O)(c1ccc2ccccc2c1)N1CCN(c2ccc(O)cc2)CC1,10µM*,nt,nt,nt
COc1ccc(O)c(C(=O)N2CCC3(CC2)c2ccccc2[C@@H](NC(=O)c2ccccn2)[C@@H]3OC)c1,nt,nt,-9%,13%
COc1ccc2[nH]c(C(=O)N/N=C/c3ccc(OC)c(O)c3)cc2c1,-26%,3%,11µM*,-27%
Cc1cc(NC(=O)c2coc(=O)c(Br)c2)ccc1C(C)C,16µM*,8%,-7%,-2%
COc1ccc(-c2cc(C(=O)N3CCc4c(cnc(C)c4CNC(=O)c4ccsc4)C3)[nH]n2)cc1,nt,nt,-5%,12%
O=C(Nc1cccc(NC(=O)c2cccs2)c1)c1ccc(Br)o1,25µM*,-7%,-6%,-20%
CCOc1ccc(-c2n[nH]c(C(=O)NN)c2C)cc1,28µM*,-12%,nt,nt
O=c1cc(-c2ccccc2)cc(-c2ccccc2)n1O,-38%,-9%,14µM*,?
CN(C)c1ccc(NC(=O)/C=C/c2ccccc2Cl)cc1,2.5µM*,?,-7%,-14%
COc1ccc2c(c1)-c1nc(NC(=O)c3ccc(Cl)cc3)sc1CC2,nt,21%,?,?
O=C(Cn1ccc2cc(S(=O)(=O)N3CCCCC3)ccc21)NCc1ccccc1Cl,nt,8%,-19%,-16%
O=C(Nc1ccccc1N1CCCCC1)c1ccc([N+](=O)[O-])o1,-18%,-13%,13µM*,?
N#Cc1nc(-c2ccc(OCc3ccccc3Cl)cc2)oc1N1CCCCCC1,nt,nt,27%,-13%
COc1cc2c(cc1NC(=O)C(Cl)Cl)-c1ccc(NC(=O)C(Cl)Cl)cc1C2,nt,nt,13µM*,10µM*
COc1ccc(C(=O)N/N=C/c2ccc(OC)c(COc3ccccc3)c2)cc1,78%,4%,-12%,-22%
CCc1cccc(NC(=O)Cn2c(-c3ccccc3)cc(C(C)=O)c2C)c1,-44%,-12%,8%,-8%
CC[C@H](CC[C@@H](C)[C@H]1CC[C@H]2[C@@H]3CC=C4C[C@@H](O)CC[C@]4(C)[C@H]3CC[C@]12C)C(C)C,nt,nt,i,0%
Cc1ccccc1N(CC(=O)NC1CCCC1)C(=O)c1oc(C(C)(C)C)cc1C,0%,14%,i,5%
O=[N+]([O-])c1ccc(O)c(C2=NNC(c3ccccc3F)C2)c1 (stereo unspecified),-23%,3%,?,11µM*
COc1ccc(OC)c(C(Cc2ccnc3ccccc23)Cc2ccnc3ccccc23)c1,nt,nt,14%,-19%
CCCCCCCNC(=O)C1(CC2CC(c3cccc(Br)c3)=NO2)CCNCC1 (stereo unspecified),169%,?,?,11µM*
